Among the data in PubChem BioAssay are inhibition values, retold here.

Calls of active or inactive are those of the source. How the calls were made is not given here.

The nature of this test: Brca1-Bard1 BiLC signal decrease – luminescence, single concentration, counter-screen for Mdm2/MdmX interaction inhibitor project, confirmation (AID 504668). The note with it: Brca1/Bard1 bimolecular luciferase complementation counterscreen, at 8 µM, stronger effect = higher value. (A counterscreen serves to expose hits that act by an unwanted route or on another target.)
Usually inhibition stands for how much of the control response was suppressed. For the compound `CCOc1ccc(CN2CCN(CC(O)Cn3c4ccccc4c4ccccc43)CC2)cc1` (stereo not given), the inhibition is 35.8% (active). On to `Cc1ccccc1-c1cc(C(=O)Nc2nc3c(s2)CCCC3)c2ccccc2n1`, for which the inhibition was 34.9% (active). For `COc1ccc(-c2cc(C(=O)N/N=C/c3sccc3C)c3ccccc3n2)c(OC)c1`, the inhibition was 31.4% (active). For `CCCCCCCCCCOC(=O)Cn1c(COc2cccc(C)c2)[n+](C)c2ccccc21`, the inhibition was 24.9% (active). Consider `O=C(NN=C(c1ccccc1)c1ccccn1)c1ccccc1`, for which the inhibition is 27.4% (active). Regarding `CC(C)(C)c1cc(NCCCn2ccnc2)n2ncc(-c3ccc(Cl)cc3)c2n1`, the inhibition was 34.9% (active). Take `Cc1ccc(-c2csc(NC3OC(=O)c4ccccc43)n2)cc1` (stereo not given): the inhibition is 23.7% (active). For `Nc1nonc1-n1nnc(C(=O)N/N=C/c2cc(Cl)ccc2O)c1CN1CCCCCC1` the value was 32.2% (active). Turning to `Cc1ccc(-n2nc(C)c(NC(=O)CCl)c2C)cc1C`, the inhibition was 34% (active). For `CC(C)Cc1nc(Nc2ccc(S(=O)(=O)N3CCCC3)cc2)c2nnn(Cc3ccccc3)c2n1` the value was 24.1% (active); for `CCOC(=O)C(CC)(CC)C(=O)/C=C/c1cccc(Br)c1`, 29.2% (active). Turning to `COc1ccc(C(=O)C(CCCCC(CN(C)C)C(=O)c2ccc(OC)cc2)CN(C)C)cc1` (stereo not given), the inhibition was 30.7% (active). Under `Cc1cccc(NC(=O)[C@H](Cc2c[nH]c3ccccc23)NC(=O)[C@@H]2Cc3ccccc3CN2)c1` stands 26.6% (active); under `O=C1c2ccccc2NC(c2ccc(Cl)cc2Cl)N1O` (stereo not given), 30.7% (active).

On to `C/C(=N\NC(=O)c1nnn(-c2nonc2N)c1CN1CCc2ccccc21)c1ccccc1O`, for which the inhibition is 31.1% (active).
